# Screening data deposited in PubChem by The Scripps Research Institute Molecular Screening Center.
# Shown are actives, neighbours in structure and some others; about 1.2% of the full set was active somewhere.
# Cardiac RTF inh – cardiac RTF calcium desensitization | 340,000 tested, 0.12% active | IANBD-labeled cardiac RTF, Ca2+ fluorescence | inhibition, % at 7.15 µM | AID 493244 | P19429+P45379;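 active = inhibition above the mean inhibition of all tested compounds plus 3 SD, cut at about 17% in these data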;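 also: assay run at fixed EC70 calcium of 1.6 mM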
# eLon inh – inhibitors of E. coli Lon protease; P0A9M0; purified E. coli Lon protease, fluorescence polarization; inhibition, % at 7.94 µM; 360,000 tested, 0.42% active; AID 602123; in the data active = inhibition above about 13%, passing the limit was not always enough
# RTF Ca sens act – increases calcium sensitivity of human cardiac regulated thin filaments | IANBD-labeled TnC RTF fluorescence at EC20 calcium; 0% EC20 calcium, 100% full calcium | activation, % at 7.2 µM | 340,000 tested, 0.24% active | AID 493008;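 active = activation above the mean over all tested compounds plus 3 SD, cut at about 30% in these data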;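 also: rise in fluorescence read as greater calcium sensitivity of cardiac thin filaments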
# GLD-1 RNA inh – GLD-1-TGE RNA interaction inhibition (C. elegans). Q17339. purified GLD-1 + fluorescein TGE RNA, fluorescence polarization. inhibition, % at 5.96 µM. 320,000 tested, 0.44% active;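 active = percent inhibition above a per-plate cutoff, the plate mean of test compounds plus 3 SD, cut at about 30% in these data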
# Target sequence (Q17339 whole entry, looked up): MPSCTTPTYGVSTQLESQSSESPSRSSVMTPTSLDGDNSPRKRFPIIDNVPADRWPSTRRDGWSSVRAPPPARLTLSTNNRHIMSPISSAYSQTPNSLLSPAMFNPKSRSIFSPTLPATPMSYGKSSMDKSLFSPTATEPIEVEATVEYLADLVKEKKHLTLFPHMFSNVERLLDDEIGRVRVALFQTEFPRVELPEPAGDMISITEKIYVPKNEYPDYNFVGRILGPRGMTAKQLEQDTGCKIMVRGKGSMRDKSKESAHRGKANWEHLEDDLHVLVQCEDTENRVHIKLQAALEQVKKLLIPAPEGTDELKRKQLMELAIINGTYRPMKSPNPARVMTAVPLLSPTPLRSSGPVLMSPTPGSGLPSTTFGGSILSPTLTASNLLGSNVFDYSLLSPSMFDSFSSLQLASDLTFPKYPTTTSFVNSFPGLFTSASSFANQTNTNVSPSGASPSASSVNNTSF
# BCLXL inh – blocks human Bcl-xL binding to Bim BH3 peptide. Q07817. GST-Bcl-xL / FITC-Bim BH3 peptide fluorescence polarization. inhibition, % at 10.9 µM. 320,000 tested, 0.7% active. AID 2129;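 active = inhibition above the mean of all tested compounds plus 3 SD, cutoff set per campaign, cut at about 30% in these data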;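 also: inhibitors lower millipolarization by displacing the labeled peptide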
# GLD1 RNA confirm – GLD-1 TGE RNA interaction inhibition, confirmation; shares compounds with GLD-1 RNA inh; GLD-1/FL-TGE RNA fluorescence polarization, biochemical; inhibition, % at 5.96 µM; 550 tested, 10% active;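 active = average inhibition across triplicates above the hit cutoff set in the primary screen, cut at about 32% in these data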
# Numbers stand for hits; - = inactive; . = not tested or not shown.
SMILES,Cardiac RTF inh,eLon inh,RTF Ca sens act,GLD-1 RNA inh,BCLXL inh,GLD1 RNA confirm
CSc1ccc(C2NC(=O)c3c(sc4c3CCN(C)C4)N2)cc1 (stereo not given),-,-,-,-,-,.
NS(=O)(=O)c1cccc(NC(=O)CN2CCc3ccccc32)c1,-,-,-,47.4,63.3,-
Cc1cc(Oc2ccc(=O)[nH]n2)nc(Cl)n1,-,-,-,35,40,-
Cc1cccc(NC(=O)COC(=O)C2C3CC4OC(=O)C2C4C3)c1C (stereo not given),-,-,-,-,-,.
Cc1cccn2c(=O)c3cc(C(=O)NCc4ccco4)c(=N)n(C(C)C)c3nc12,-,-,-,49,84,.
COc1cccc(C#Cc2c(CO)[nH]c3ccccc23)c1,-,-,-,-,-,.
CCc1ccc(C2C(C#N)=C(N)C(C#N)(C#N)C3=CCC(C(C)(C)C)CC32)cc1 (stereo not given),-,26,-,41,41,-
CCOC(=O)Nc1ccc2c(c1)OCO2,-,-,-,-,-,.
Cc1ccc(S(=O)(=O)N(C)Cc2ccc(C(=O)N/N=C3\CCCC(=O)C3)cc2)cc1,-,-,-,49,-,-
Cc1ccc(/C=C/c2nc3ccccc3[nH]2)o1,-,-,-,31.9,40.3,-
COc1cc(NC(=O)c2cccs2)cc(OC)c1,-,-,-,52.3,-,-
COc1ccc(C2Nc3cccc4cccc(c34)N2)cc1,-,-,-,-,-,.
CC(=O)c1c(C)[nH]c(C(=O)OCc2ccccc2)c1C,-,-,-,-,-,.
Cc1ccc2c(c1)[C@H]1[C@H](CO2)[C@H](c2ccccc2)[C@]2(C)C(=O)N(Cc3ccc(F)cc3)CC(=O)N12,-,-,-,52,.,.
C=CCNC(=O)c1cccc2c1C(=O)c1ccc(N3CCCC3)cc1S2(=O)=O,-,-,-,43.2,.,.
CCC(C)[C@H](NC(=O)C1CC(=O)N(c2ccc3c(c2)OCCO3)C1)C(=O)NC1CCCC1 (stereo not given in full),-,-,-,-,-,.
CCn1c(CSc2nnc(-c3cccnc3)n2-c2ccccc2C)nc2cc(C(=O)O)ccc21,.,.,.,45.9,30.3,-
Cc1ccccc1-c1oc(C)c(C)[n+]1[O-],-,-,-,-,-,.
CCCCOC(=O)c1ccc(NC(=O)COC(=O)C2CSC3(C)CCC(=O)N23)cc1 (stereo not given),-,-,-,-,-,.
CC(NC(=O)/C(C#N)=C/c1ccc([N+](=O)[O-])o1)c1ccccc1 (stereo not given),-,-,-,-,-,.
C=CCc1cccc2cc(C(=O)O)c(=O)oc12,-,-,-,-,-,.
CCN(CC)C(=O)C1=C(C)NC(=O)NC1c1ccccc1F (stereo not given),.,.,.,40.1,51.3,-
CN(C)c1ccc(-c2csc(C(O)c3ccc(F)c(F)c3)n2)cc1 (stereo not given),.,-,.,.,.,.
CC1CCN(CCCNC(=O)C2CCC(=O)N2C2CCCC2)CC1 (stereo not given),-,-,-,-,-,.
Cc1c2cnn(CC(=O)Nc3c(F)c(F)cc(F)c3F)c(=O)c2c(C)n1Cc1ccccc1F,-,-,-,-,35,.
SMILES,Cardiac RTF inh,eLon inh,RTF Ca sens act,GLD-1 RNA inh,BCLXL inh,GLD1 RNA confirm
O=C(c1nc2ccc(Cl)cn2c1CN1CCCC1)N1CCc2ccccc2C1,-,-,-,37.2,56.6,.
CCCCCCOc1ccc(C(=O)O)cc1C#N,-,-,-,40.3,-,-
COc1ccc(CN2C(=O)CN=C2Nc2cc(C)ccc2C)cc1,-,-,-,32.5,-,-
COc1ccc(S(=O)(=O)Nc2cccc3c2O[C@H](CN(C)Cc2ccc(Cl)c(Cl)c2)[C@@H](C)CN([C@H](C)CO)C3=O)cc1,-,-,-,-,.,.
Cc1nn2c(NCCCN(C)C)c3c(nc2c1-c1ccccc1)CCC3,-,-,-,30.7,-,-
Cc1cnc(NC(=O)Cc2ccc(S(=O)(=O)N3CCOCC3)s2)s1,-,-,-,48.2,.,-
CC(C(=O)Nc1ccc(C(=O)O)c(O)c1)N1C(=O)/C(=C\c2ccco2)SC1=S (stereo not given),-,-,-,32.3,47.5,-
N#C/C(=C\c1ccccn1)c1nc2ccccc2s1,-,-,60,-,-,.
COc1cc(/C=N\Nc2cc(=O)n(C)c(=O)n2C)ccc1O,-,-,-,39.2,-,-
O=C(O)c1ccc(NC(=O)c2ccccc2NC(=O)c2cccc(Br)c2)cc1,-,-,-,-,-,.
Oc1ccc(C=Nc2ccc3ncccc3c2)c(O)c1,.,.,.,-,-,.
COc1ccc(OC)c(C(=O)N(C)C2CCCN(Cc3ccccc3F)C2)c1 (stereo not given),-,-,-,39.2,-,-
Cc1c(S(=O)(=O)NCCc2ccccc2)c(=O)n(C)c(=O)n1C,-,-,-,-,-,.
N#C/C(=C\c1ccccc1)C(=O)Nc1ccccn1,-,-,-,-,-,.
CC1CCN(Cc2cc(=O)oc3cc(O)c(Cl)cc23)CC1,-,-,-,-,-,.
O=C(CNC(=O)c1ccc(F)cc1)N/N=C/c1ccc(O)c([N+](=O)[O-])c1,-,-,-,-,-,.
Oc1ccc(Cl)cc1CNc1ccccn1,-,-,-,-,-,.
Cc1cccn2c(=O)c3cc(C#N)c(=NC(=O)c4ccncc4)n(CCCOC(C)C)c3nc12,-,-,-,43.5,72.8,-
O=C(CSc1nnc(Nc2ccccc2)s1)NC1CCCC1,-,-,-,-,.,.
Cn1cc(S(=O)(=O)NC2CCCCCC2)c(=O)n(C)c1=O,-,-,-,-,-,.
CN(C)c1ccc(NC(=O)C(=O)C2C(=O)Nc3ccccc32)cc1 (stereo not given),-,-,-,-,-,.
COc1ccc(Nc2nnc(SCc3cc(=O)n4ccsc4n3)s2)cc1,-,-,-,41,66,36
CSc1c(C#N)c(N)nc2sc(C(=O)c3ccccc3)c(N)c12,-,-,-,33,51,-
O=C1NC(=Nc2ccc(O)cc2)S/C1=C/c1ccco1,-,-,-,-,-,.
O=C(CSc1nnc(Cc2cc(=O)[nH]c(=O)[nH]2)n1-c1ccc(Cl)cc1)NC1CCCC1,-,-,-,36.6,-,-
CCCCC(=O)Nc1ccc(NCc2ccc(C)s2)cc1,-,-,-,38.4,-,-
CCSc1nnc(-c2ccc(S(=O)(=O)N3CCCC3)cc2)n1C,-,-,-,-,-,.
Cc1cc2ncn(/N=C/c3ccc(-c4ccccc4)o3)c2cc1C,-,-,-,-,-,.
O=C(NCCC1=CCCCC1)C(=O)NCc1ccncc1,-,-,-,46.7,73.0,-
